Inconclusive results are not listed. The source holds several records for some structures; these can differ, active in one and inactive in another. Calls of active or inactive are those of the source. How the source made its calls, unless noted: active means hit-call score of the fitted dose curve at least 0.9, where 1 is the maximum; inactive means score below 0.9.
Tests used:
[1] = read-out: Interleukin-8 (IL8), CXCL8 (gene 3576); assay: BSK_3C_IL8: BioMAP Diversity Plus: 3C Assay for Interleukin-8 (IL8) Biomarker Activity (AID 2283020); conditions: primary human endothelial cells (HUVEC); actives raise or lower the signal
Method in brief: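 Primary human umbilical vein endothelial cells (3C system) were exposed to test chemical for 24 h, then IL-8 was quantified by ELISA. Responses were fitted bidirectionally against DMSO vehicle as baseline.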

[2] = read-out: Monokine induced gamma interferon (MIG), CXCL9 (gene 4283); assay: BSK_3C_MIG: BioMAP Diversity Plus: 3C Assay for Monokine induced gamma interferon (MIG) Biomarker Activity (AID 2283021); conditions: primary human endothelial cells (HUVEC); actives raise or lower the signal;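 on AC50: MIG protein level measured by immunoassay in the treated endothelial cultures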
Method in brief: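 Primary human umbilical vein endothelial cells in the 3C system were exposed to chemical for 24 h, after which MIG was quantified by ELISA. Activity was fitted bidirectionally against DMSO as negative control and baseline.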

[3] = target: human Vitamin D Receptor (VDR), VDR (gene 7421) (UniProt P11473); assay: ATG_VDR_TRANS: Attagene TRANS-FACTORIAL HepG2 Assay for human Vitamin D Receptor (VDR) (AID 2283022; active means hit-call score of the fitted dose curve at least 0.9, where 1 is the maximum)
Method in brief: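 HepG2 cells were transiently transfected with GAL4-UAS reporter units and a chimeric VDR-Gal4 construct, then dosed for 24 hours. Reporter mRNA was quantified by RT-PCR, fluorescent labeling, HpaI digestion and capillary electrophoresis; gain of signal analysed vs DMSO.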

[4] = BSK_3C_SRB: Viability Assessment in the BioMAP Diversity Plus: 3C Assay (AID 2283023); conditions: primary human endothelial cells (HUVEC);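 further: fitted both ways against DMSO so a hit may be signal rise or drop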
Method in brief: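 Human umbilical vein endothelial cells in the 3C system, treated 24 h. Total protein measured by 0.1% sulforhodamine B staining after 10% TCA fixation, read at 560 nm; bidirectional fit versus DMSO.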

[5] = read-out: Matrix Metallopeptidase 1 (MMP1), MMP1 (gene 4312); assay: BSK_BE3C_MMP1: BioMAP Diversity Plus: BE3C Assay for Matrix Metallopeptidase 1 (MMP1) Biomarker Activity (AID 2283024); conditions: primary human bronchial epithelial cells; actives raise or lower the signal
Method in brief: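 Primary human bronchial epithelial cells were dosed with test chemicals, and MMP1 levels were measured by ELISA 24 h later. Data were fitted bidirectionally against DMSO as the negative control and activity baseline.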

[6] = BSK_3C_Vis: BioMAP Diversity Plus: 3C Assay for Morphology Visualization (AID 2283025); conditions: primary human endothelial cells (HUVEC);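 further: fitted both ways so gain or loss versus DMSO counts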
Method in brief: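 Human umbilical vein endothelial cells in the 3C system were imaged by light microscopy 24 h after chemical dosing to record cell morphology. Activity was fitted bidirectionally against DMSO as negative control and baseline; the endpoint serves as a background control.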

[7] = read-out: Pselectin, SELP (gene 6403); assay: BSK_4H_Pselectin: BioMAP Diversity Plus: 4H Assay for Pselectin Biomarker Activity (AID 2283026); conditions: primary human endothelial cells (HUVEC); actives raise or lower the signal
Method in brief: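 Primary human umbilical vein endothelial cells were exposed to test chemical for 24 h, then cell-surface P-selectin was quantified by ELISA. Activity was fitted bidirectionally against DMSO as negative control and baseline.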

[8] = BSK_4H_SRB: Viability Assessment in the BioMAP Diversity Plus: 4H Assay (AID 2283027); conditions: primary human endothelial cells (HUVEC);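 further: cells exposed to compound for 24 h before staining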;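 on AC50: curves fitted both ways versus DMSO so AC50 may be loss or gain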
Method in brief: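 Human umbilical vein endothelial cells were dosed with chemical and, after 24 h, fixed with 10% TCA, stained with 0.1% sulforhodamine B, and read at 560 nm to give total protein as a cytotoxicity measure. Bidirectional fitting relative to DMSO control.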

[9] = BSK_BE3C_SRB: Viability Assessment in the BioMAP Diversity Plus: BE3C Assay (AID 2283028); conditions: primary human bronchial epithelial cells;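 on AC50: fitted both ways so AC50 may mark signal gain or loss versus DMSO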
Method in brief: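 Human bronchial epithelial primary cells in confluent culture, 24 h after chemical dosing; total protein by 0.1% SRB staining after 10% TCA fixation, read at 560 nm. Bidirectional fitting versus DMSO baseline.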

[10] = read-out: Thrombomodulin, THBD (gene 7056); assay: BSK_3C_Thrombomodulin: BioMAP Diversity Plus: 3C Assay for Thrombomodulin Biomarker Activity (AID 2283029); conditions: primary human endothelial cells (HUVEC); actives raise or lower the signal
Method in brief: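 Primary human umbilical vein endothelial cells (3C system) were exposed to chemical for 24 h, then thrombomodulin levels were measured by ELISA. Activity was fitted bidirectionally against the DMSO negative control as baseline.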

[11] = read-out: Urokinase-type plasminogen activator receptor (uPAR), PLAUR (gene 5329); assay: BSK_4H_uPAR: BioMAP Diversity Plus: 4H Assay for Urokinase-type plasminogen activator receptor (uPAR) Biomarker Activity (AID 2283030); conditions: primary human endothelial cells (HUVEC); actives raise or lower the signal
Method in brief: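 Human umbilical vein endothelial cells in the 4H system, 24 h after chemical dosing. Cell-surface uPAR measured by ELISA, fitted in both directions versus DMSO; cytotoxicity checked by SRB total protein in parallel cultures.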

[12] = read-out: Vascular endothelial growth factor receptor 2 (Homo sapiens) (UniProt P35968); assay: BSK_4H_VEGFRII: BioMAP Diversity Plus: 4H Assay for Vascular endothelial growth factor receptor 2 (VEGFR2) Biomarker Activity (AID 2283031); conditions: primary human endothelial cells (HUVEC); actives raise or lower the signal
Method in brief: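 Primary human umbilical vein endothelial cells (4H system), 24 h exposure; cell-surface VEGFR2 measured by ELISA. Bidirectional fitting versus DMSO; cytotoxicity checked in parallel by SRB total-protein staining.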

[13] = read-out: Human Leukocyte Antigen - DR isotype (HLADR), HLA-DRA (gene 3122); assay: BSK_BE3C_HLADR: BioMAP Diversity Plus: BE3C Assay for Human Leukocyte Antigen - DR isotype (HLADR) Biomarker Activity (AID 2283032); conditions: primary human bronchial epithelial cells; actives raise or lower the signal
Method in brief: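 Human primary bronchial epithelial cells in the BE3C system were exposed to chemicals for 24 h, after which HLA-DR levels were quantified by ELISA. Activity was fitted bidirectionally, gain or loss of signal, against DMSO as negative control and baseline.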

[14] = read-out: Vascular cell adhesion molecule 1 (VCAM1), VCAM1 (gene 7412); assay: BSK_4H_VCAM1: BioMAP Diversity Plus: 4H Assay for Vascular cell adhesion molecule 1 (VCAM1) Biomarker Activity (AID 2283033); conditions: primary human endothelial cells (HUVEC); actives raise or lower the signal
Method in brief: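 Primary human umbilical vein endothelial cells were exposed to chemicals for 24 h, after which VCAM-1 was quantified by ELISA. Responses were fitted bidirectionally against DMSO as negative control and activity baseline.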

[15] = read-out: Interferon-gamma inducible Protein 10 (IP10), CXCL10 (gene 3627); assay: BSK_BE3C_IP10: BioMAP Diversity Plus: BE3C Assay for Interferon-gamma inducible Protein 10 (IP10) Biomarker Activity (AID 2283034); conditions: primary human bronchial epithelial cells; actives raise or lower the signal
Method in brief: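 Human primary bronchial epithelial cells were exposed to chemicals for 24 hours, after which IP-10 levels were measured by ELISA. Data were fitted bidirectionally against DMSO, which served as the negative control and activity baseline.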

[16] = read-out: Monokine induced gamma interferon (MIG), CXCL9 (gene 4283); assay: BSK_BE3C_MIG: BioMAP Diversity Plus: BE3C Assay for Monokine induced gamma interferon (MIG) Biomarker Activity (AID 2283035); conditions: primary human bronchial epithelial cells; actives raise or lower the signal
Method in brief: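 ELISA read-out of MIG in human lung bronchial epithelial primary cultures, 24 h post-dosing. Bidirectional curve fit vs DMSO baseline.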

[17] = read-out: Transforming growth factor beta 1 (TGFb1), TGFB1 (gene 7040); assay: BSK_BE3C_TGFb1: BioMAP Diversity Plus: BE3C Assay for Transforming growth factor beta 1 (TGFb1) Biomarker Activity (AID 2283036); conditions: primary human bronchial epithelial cells; actives raise or lower the signal
Method in brief: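 Human primary bronchial epithelial cells (BE3C system) were dosed with chemical and TGF-b1 levels measured by ELISA at 24 h. Activity was fitted bidirectionally relative to DMSO negative control as baseline.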

[18] = read-out: Plasminogen activator inhibitor-1 (PAI1), SERPINE1 (gene 5054); assay: BSK_BE3C_PAI1: BioMAP Diversity Plus: BE3C Assay for Plasminogen activator inhibitor-1 (PAI1) Biomarker Activity (AID 2283037); conditions: primary human bronchial epithelial cells; actives raise or lower the signal
Method in brief: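 Human primary bronchial epithelial cells were exposed to chemical for 24 h, then PAI-1 was quantified by ELISA. Activity was fitted bidirectionally relative to the DMSO negative control baseline.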

[19] = read-out: urokinase plasminogen activator (uPA), PLAU (gene 5328); assay: BSK_BE3C_uPA: BioMAP Diversity Plus: BE3C Assay for urokinase plasminogen activator (uPA) Biomarker Activity (AID 2283038); conditions: primary human bronchial epithelial cells; actives raise or lower the signal
Method in brief: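 Primary human bronchial epithelial cells, uPA measured by ELISA 24 h after dosing. Bidirectional change relative to DMSO; cytotoxicity checked in parallel cultures by sulforhodamine B total-protein staining.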

[20] = read-out: Urokinase-type plasminogen activator receptor (uPAR), PLAUR (gene 5329); assay: BSK_BE3C_uPAR: BioMAP Diversity Plus: BE3C Assay for Urokinase-type plasminogen activator receptor (uPAR) Biomarker Activity (AID 2283039); conditions: primary human bronchial epithelial cells; actives raise or lower the signal
Method in brief: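 Primary human bronchial epithelial cells were dosed with chemical and harvested 24 h later; uPAR was quantified by ELISA. Activity was fitted bidirectionally against DMSO as negative control and baseline.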

Measured: AC50

Sequence of human Vitamin D Receptor (VDR), VDR (gene 7421) (P11473 whole entry, looked up, the tested form may be a part): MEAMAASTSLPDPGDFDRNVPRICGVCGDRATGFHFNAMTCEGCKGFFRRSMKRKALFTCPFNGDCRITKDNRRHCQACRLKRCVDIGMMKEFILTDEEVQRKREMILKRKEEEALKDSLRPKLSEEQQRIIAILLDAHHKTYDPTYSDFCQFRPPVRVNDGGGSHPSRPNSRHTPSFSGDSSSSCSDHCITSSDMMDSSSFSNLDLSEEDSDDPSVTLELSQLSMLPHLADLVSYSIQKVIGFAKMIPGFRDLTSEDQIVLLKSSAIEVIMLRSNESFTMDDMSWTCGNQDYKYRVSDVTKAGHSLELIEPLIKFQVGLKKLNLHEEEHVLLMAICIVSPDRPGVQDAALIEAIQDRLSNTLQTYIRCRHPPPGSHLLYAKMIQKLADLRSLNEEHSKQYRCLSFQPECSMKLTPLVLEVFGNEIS

CCCCCCC(=O)O
inactive: all assays above

C[C@@H]1C[C@H]2[C@@H]3CCC4=CC(=O)C=C[C@]4(C)[C@@]3(F)[C@@H](O)C[C@]2(C)[C@@]1(O)C(=O)COP(=O)(O)O
inactive: [1] | [2] | [3] | [4] | [5] | [6] | [7] | [8] | [9] | [10] | [11] | [12] | [13] | [14] | [15] | [16] | [17] | [18] | [19] | [20]
active: [5] 0.1 µM | [18] 0.763 µM

c1ccc2c(c1)Cc1ccccc1-2
not listed: [20]
inactive: all other assays above

CC(C)(C)c1ccc(O)c(C(C)(C)C)c1
active: [1] 12.9 µM | [2] 14.7 µM | [4] 9.68 µM | [5] 32.4 µM | [6] 6.71 µM | [7] 7.52 µM | [8] 12.4 µM | [9] 32 µM | [11] 10.6 µM | [13] 28.1 µM | [14] 9.93 µM | [15] 31.7 µM | [16] 36.1 µM | [17] 27.8 µM | [18] 31.6 µM | [19] 30.7 µM | [20] 36.3 µM
inactive: [3] | [10] | [12]

CCCOC(=O)c1ccc(O)cc1
inactive: all assays above

NC(=O)N(O)[C@@H]1C=C[C@H](Oc2cccc(Oc3ccc(F)cc3)c2)C1
active: [4] 9.5 µM | [15] 30.7 µM
inactive: all other assays above

CCC(=C(c1ccc(O)cc1)c1ccc(OCCN(C)C)cc1)c1ccccc1
inactive: [3] | [12]
active: [1] 9.28 µM | [2] 11.1 µM | [3] 11.6 µM | [4] 9.01 µM | [5] 12.2 µM | [6] 6.97 µM | [7] 6.16 µM | [8] 8.19 µM | [9] 9.32 µM | [10] 12.8 µM | [11] 7.41 µM | [13] 8.64 µM | [14] 10.3 µM | [15] 8.38 µM | [16] 9.95 µM | [17] 9.79 µM | [18] 12 µM | [19] 9.93 µM | [20] 9.55 µM

CC(=O)CC(C)(C)O
inactive: all assays above

CC1=C(/C=C/C(C)=C/C=C/C(C)=C/C(=O)O)C(C)(C)CCC1
active: [5] 0.854 µM | [7] 31.7 µM | [13] 20 µM | [14] 26.3 µM | [15] 20 µM
inactive: all other assays above

CCc1nn(C2CCCCC2)c2cc(C3(C#N)CCC(C(=O)O)CC3)ccc12 (configuration not stated)
inactive: [2] | [3] | [5] | [9] | [10] | [12] | [17]
active: [1] 7 µM | [4] 5.08 µM | [6] 39 µM | [7] 4.25 µM | [8] 5.87 µM | [11] 4.94 µM | [13] 31 µM | [14] 27 µM | [15] 15.2 µM | [16] 28 µM | [18] 4.33 µM | [19] 3.48 µM | [20] 5.01 µM

Cc1oc(-c2ccccc2)nc1CCOc1ccc(C[C@H](Nc2ccccc2C(=O)c2ccccc2)C(=O)O)cc1
active: [1] 28.5 µM | [2] 36.8 µM | [4] 14.9 µM | [6] 37.5 µM | [7] 32.9 µM | [8] 15.1 µM | [9] 5.13 µM | [11] 15.6 µM | [13] 3.01 µM | [14] 33.5 µM | [15] 2.55 µM | [16] 4.79 µM | [17] 5.06 µM | [18] 5.29 µM | [19] 1.8 µM | [20] 3.63 µM
inactive: [3] | [5] | [10] | [12]
